CCHFV vOTU inh: CCHFV vOTU protease inhibition | Pep-AMC fluorescence | inhibition, % at 11.5 µM | hit rate 0.55% among 370,000 | AID 651958; in the data active = inhibition above about 30%; note: 0% = vehicle wells with enzyme and 100% = no enzyme wells
Anthrax LF inh2: anthrax lethal factor protease inhibition | inhibition, % at 10 µM | P15917 | multiplex microsphere protease cleavage assay, LF | hit rate 0.12% among 360,000; note: plate controls were buffer without enzyme for full effect and enzyme alone for no effect
Autofluor counter: compound fluorescence in toxin protease inhibitor counterscreen; compound autofluorescence counterscreen, microsphere flow cytometry; stronger effect = higher value; fluorescence intensity (concentration not given with the values); hit rate 3.1% among 360,000; AID 624483; in the data active = fluorescence intensity above about 16000; inconclusive = no clear call, values can overlap the other calls
BoNT-A LC inh2: inhibitors of Botulinum neurotoxin A light chain protease; multiplex microsphere protease substrate cleavage, flow cytometry; inhibition, % at 10 µM; hit rate 0.17% among 360,000; note: plate controls were buffer without enzyme for full effect and enzyme alone for no effect
3CLpro inhibitor: SARS-CoV 3CLpro protease inhibition; P0C6X7; recombinant SARS-CoV 3CLpro, quenched FRET peptide cleavage; inhibition, % at 6 µM; hit rate 0.14% among 290,000; in the data active = inhibition above about 12%
BoNT-F LC inh: blocks Botulinum neurotoxin F light chain protease; inhibition, % at 10 µM; AID 588497; Multiplex microsphere protease cleavage assay, flow cytometry; hit rate 0.22% among 360,000; in the data active = inhibition above about 35%, passing the limit was not always enough; inconclusive = no clear call, values can overlap the other calls; note: plate controls were buffer without enzyme for full effect and enzyme alone for no effect
* marks the source's active call; other numbers are inactive results; ? = inconclusive; . = no result shown. Hits are enriched below; roughly 3.9% of the tested compounds scored in any of these assays. Cut-off read from the data, not from the text of the source, unless noted: active = inhibition above about 30%; inconclusive = no clear call, values can overlap the other calls; inactive = below that.

SMILES	CCHFV vOTU inh	Anthrax LF inh2	Autofluor counter	BoNT-A LC inh2	3CLpro inhibitor	BoNT-F LC inh
CCC(Oc1ccccc1)C(=O)Nc1ccc(S(=O)(=O)NCC2CCCO2)cc1 (stereo not given)	-1	-4	20336*	1	3	1
COc1ccc(C(=O)/C=C(\Nc2ccc(Br)c(C)c2)c2ccc(OC)cc2OC)c(OC)c1	10	.	.	.	.	.
CCOc1ccc(N=C/C=C/c2ccccc2)c(O)c1	11	0	3275	35*	3	-72
CC(C)n1nnnc1C1c2ccccc2C(=O)N1Cc1cccc(F)c1 (stereo not given)	-2	-1	5599	0	.	0
Cc1nn(-c2ccccc2)c(C)c1/C=N/N1CCN(c2ccccc2)CC1	.	-6	20444*	-2	2	-6
O=C(NC1CCCCC1)c1ccc(NS(=O)(=O)c2cccc3cccnc23)cc1	7	-1	4666	-1	3	-3
Cc1ccc(C(=O)NCC(=O)OCc2nnc(-c3ccc([N+](=O)[O-])cc3)o2)cc1	-5	-3	3915	0	.	2
CN(Cc1ccc(Cl)cc1)C(c1cc2ccccc2o1)c1nnnn1C(C)(C)C (stereo not given)	9	5	6168	0	.	-6
CC(C)(C)S(=O)(=O)c1cnc2c(-c3ccc(Cl)cc3)cnn2c1N	-8	1	5860	0	5	-7
COc1ccc(S(=O)(=O)N2CCOCC2)cc1NC(=O)CCCSc1ccccc1	2	-1	3967	0	.	-1
CN(C)S(=O)(=O)c1cccc(NC(=O)c2ccccc2SCC(=O)N2CCCC2)c1	0	4	3665	0	.	5
CC(C)NC(=O)CC1OC(=O)c2ccccc21 (stereo not given)	5	-1	23103*	0	7	0
CCCCCc1c(C)nc(NCc2ccccc2)[nH]c1=O	4	-14	20180*	?	-1	10
O=[N+]([O-])/C=C\c1ccc(N2CCCC2)c(F)c1	.	32*	9527	60*	0	21
C[N+]1(CC(=O)Nc2ccc(F)cc2)CCN(C(=O)c2ccco2)CC1	1	-2	16539*	0	1	3
Cc1ccc(NC(=O)Cn2c(C)cc(C)c(C#N)c2=O)c(Cl)c1	-20	-4	23456*	-4	-2	-5
C=CCn1c(SCC(=O)c2cccs2)nc2sc(CC)cc2c1=O	-9	1	22827*	2	2	5
COc1ccc(-c2cc(C(F)(F)F)n3nc(N)nc3n2)cc1	.	0	23917*	-1	1	-1
O=C(Nc1ccc2c(c1)OCCO2)c1ccc(S(=O)(=O)N2CCCCC2)cc1	1	-4	16458*	0	1	-2
COc1ccc(Cn2cc(COC(=O)NCC(C)C)nn2)cc1	-4	.	.	.	.	.
CC(=O)Oc1ccc(NC(=O)C2CCCCC2)c(C(=O)O)c1	5	-3	20737*	5	-6	4
Cc1cc(NC(=O)c2cccc(Cl)c2)n[nH]1	13	-2	3421	0	.	-6
O=C(NC1CCCCC1)C(c1ccccc1)N(Cc1cccnc1)C(=O)c1csnn1 (stereo not given)	6	1	5647	0	-4	1
CN(C(=O)OC(C)(C)C)[C@H](Cc1ccccc1)C(=O)N[C@H]1CCCCNC1=O	6	5	3349	0	.	-2
COCc1cc(C)nc(N2CCN(c3ccccc3)CC2)c1C#N	17	-1	23159*	-1	1	-1
SMILES	CCHFV vOTU inh	Anthrax LF inh2	Autofluor counter	BoNT-A LC inh2	3CLpro inhibitor	BoNT-F LC inh
COCCCNC(=O)C[C@H]1C[C@@]2(C(=O)OC)C(=C[C@H](C(C)C)O[C@@H]2C2CC2)N(CCc2ccc(OC)c(OC)c2)C1=O	9	.	.	.	.	.
Cc1ccccc1N1CCN(c2ncnc3scc(-c4cccs4)c23)CC1	-1	-10	21408*	2	0	0
O=C(Nc1ccccc1)c1ccc(OC(=O)c2cc3ccccc3o2)cc1	-17	2	21900*	2	5	4
O=c1c2ccccc2nc(CN2CCCCCC2)n1-c1ccc(F)cc1	-1	0	24642*	3	-2	-7
CS(=O)(=O)c1ccc(NC(=O)CCN2C(=O)NC3(CCCC3)C2=O)cc1	-3	-5	8734	0	.	0
N/C(=N\OC(=O)Cc1ccccc1)c1cccnc1	4	-7	20077*	7	2	6
O=c1[nH]c(=O)n(-c2ccc(F)cc2)c(O)c1/C=C1\C=Nc2ccccc21	-8	2	3147	0	5	12
COC(=O)[C@]12C[C@H](CC(=O)N3CCCCC3)C(=O)N(Cc3cccc4ccccc34)C1=C[C@H](C(C)(C)C)O[C@@H]2C	17	.	.	.	.	.
CN(C)c1ccc(-c2ccnc3c2CC(C)(C(=O)Nc2cccc(Oc4ccccc4)c2)O3)cc1 (stereo not given)	-17	-3	3318	0	.	-1
COc1ccc(/C=C/C(=O)OCC(=O)Nc2c(C)cccc2C)cc1	-7	3	4553	-1	4	-6
Cc1c(C(=O)N2CCOCC2)sc(NC(=O)c2ccccc2F)c1C#N	3	5	3270	-2	-4	-10
CCc1nc2ccccc2c(C(=O)Nc2cc(C)ccc2C)c1C	-5	-12	4140	3	-1	13
COc1ccccc1CC(=O)O/N=C(\N)c1ccccn1	-2	-11	6556	-1	-3	-5
C=CCn1c2ccccc2c2nn(C)c(=S)nc21	4	-5	3410	0	5	24
CC1=C(C(=O)N(C)C)CC(CC(=O)NCc2cccc3ccccc23)C(=O)N1CCC1=CCCCC1 (stereo not given)	0	2	3703	0	.	-6
Cc1ccnc(NC2(C(F)(F)F)N=C(c3ccccc3)NC2=O)c1 (stereo not given)	-9	-3	19679*	3	-3	5
COc1cc2c(cc1OC)C(c1cc(C)ccc1C)CC(=O)N2 (stereo not given)	15	-4	3779	?	-1	?
Cc1cccc(Cc2ccc(Cl)nn2)c1	-3	-5	4260	2	8	6
O=C(CNS(=O)(=O)c1ccccc1)OCC(=O)c1ccc(OC(=O)c2ccccc2)cc1	0	0	21032*	?	0	7
CCOc1ccc(N(CC(=O)NC2CCCCC2)C(=O)CCC(=O)Nc2cc(C)ccn2)cc1	-1	0	5962	0	4	1
Cc1ccc(-n2nc3c(N4CCC(C(=O)NCc5ccccc5C)CC4)nnc(C)c3c2C)cc1	.	1	16178*	-4	-4	10
Cc1nc2ccc(NC(=S)NC3CCCCC3)cc2nc1C	7	-2	3183	2	-1	2
COCc1nnc(NC(=O)CSc2ccccc2)s1	-6	0	22373*	0	1	-1
O=C(NCc1cccc(C(F)(F)F)c1)c1[nH]c(C(F)(F)F)nc1-c1ccccc1	.	9	4326	-1	.	-13
Cc1ccc(-n2nc3c(=O)n(CCCC(=O)NCc4ccccc4Cl)nc(C)c3c2C)cc1	-5	-1	5249	1	-3	2
